The whole screen tested about 69,000 compounds, of which about 8,600 (12%) showed an effect of 50% or more. Only a selection was taken, and strong results are over-represented in it overall.
tested on: Plasmodium berghei; test: Screen against P. berghei liver stage (PbLuc), transformed with Luciferase, at 10uM; assay type: functional, HepG2; details: tested at 10 uM

Compound	INHIBITION [%]
CCc1ccc(C(=O)N2CCCC2c2c(C)nn(C)c2OC)o1 (stereo not given)	-11.2
CS(=O)(=O)N1CCc2sc(C(=O)NCc3ccncc3)cc21	41.1
CCOC(=O)C1CCN(c2cc(C(=O)N3CCOCC3)nc(C)n2)CC1	62.9
Cc1nnc(SCC(=O)c2cc3c(cc2Cl)NC(=O)C3)s1	48.7
CC(C)C1CN(C(=O)c2ccc(Cl)cn2)CCCN1CC1CC1 (stereo not given)	14.9
CN1CC(=O)N(c2cccc(F)c2)CC12CCN(S(C)(=O)=O)C2 (stereo not given)	-5.12
O=C(Cc1ccccc1)NCc1ccc(-c2ccccc2C(=O)O)cn1	50.3
Fc1cc(CCNc2ccc3nccn3n2)c2c(c1)COCO2	48.2
Cc1nc(CN2CCCC(CCc3cccc(C(F)(F)F)c3)C2)co1 (stereo not given)	62.4
c1ccc(CN2CCC(Cc3noc(C4CC4)n3)CC2)cc1	28.8
c1cncc(CN2CCCn3nnc(CN4CCCC4)c3C2)c1	-19.8
O=C1COC2(CCN(Cc3cccs3)CC2)CN1c1cncnc1	67
COCCN1CCO[C@@H]2CN(Cc3ccccc3OC)C[C@@H]2C1	2.4
CC(C(=O)Nc1ncccn1)N1CCc2[nH]nc(C(F)(F)F)c2C1 (stereo not given)	-17.9
Cc1c(F)cc(C(=O)O)cc1S(=O)(=O)Nc1ccc(C#N)cc1	14.55
CN1Cc2ccccc2CC2(CCN(C(=O)N3CCOCC3)CC2)C1=O	26.5
O=C(NCCn1nc(C2CCNC2)c2cccnc21)C1CC1 (stereo not given)	13.5
CS(=O)(=O)NC1CCc2[nH]c(=O)ccc2C1 (stereo not given)	30.5
O=C(Nc1cnn(Cc2ccccc2)c1)N1CCN(CCO)CC1	-26.8
O=C(c1ccccc1-n1cccn1)N1CCC(Nc2cccnn2)CC1	-92.9
CCOC(=O)c1sc2ccsc2c1CNC(=O)C(C)OC (stereo not given)	17.8
c1ccc(C(Cn2cccn2)Nc2cnccn2)cc1 (stereo not given)	31.2
CCN1CCN(Cc2c(-c3ccco3)[nH]c3ncccc23)CC1	29.3
COc1ccc(C2CCCN2c2ccnc(C)c2Cl)c(OC)c1 (stereo not given)	82.2
COc1ccccc1CC(=O)N(C)Cc1cc(C)on1	10
NCC1Cc2cc(-c3nccc(N4CCC(O)CC4)n3)cc(F)c2O1 (stereo not given)	20.5
Cc1nn(C)c(N(C)C)c1CNCc1cccnc1N1CCOCC1	-69.3

Compound	INHIBITION [%]
CC(C)N1CCO[C@@H]2CN(C(=O)NCc3ccccc3)CC[C@@H]2C1	32.1
CN1CCN2CCN(Cc3cc(=O)n4c5c(cccc35)CCC4)CC2C1 (stereo not given)	13
CN(CC(C)(C)C)c1ccc(C(=O)NCCCc2ccccn2)cn1	-20.6
Cc1cc(N2CCC(NC(C)Cc3ccsc3)CC2)nc(N)n1 (stereo not given)	64.9
Cn1cnc2c1CCN(Cc1ccc(Cl)c3cccnc13)C2	31.1
Cc1cc(C)n(C2CCCN(C(=O)c3cn4cccnc4n3)C2)n1 (stereo not given)	31.9
Cc1ccc(-n2cccn2)cc1S(=O)(=O)N1C[C@H](C2CC2)[C@@H](N)C1	59.5
CCCc1noc(CCC(=O)N2CCCC2c2ccncc2)n1 (stereo not given)	13.3
COCCO[C@H]1CCN(C(=O)C2CCOCC2)[C@H]1Cc1ccncc1	26.7
COCc1ncn2c1CN(C(=O)c1ccco1)CC2	4.57
CN1CC2(CCCN(c3cnccn3)C2)OC1=O (stereo not given)	61
COc1ccc(OC)c(CNCc2ccnc(N3CCOCC3)c2)c1	-2.53
CN1C[C@@H](C(=O)NC(C)(C)C)[C@@]2(CCc3ccccc3C(=O)N2)C1	16.5
Cc1noc(C)c1CN1CCOCC12CCN(c1cnccn1)CC2	34.9
CC(=O)N1CCC2(CCCN(Cc3ccc(Cl)c(C(F)(F)F)c3)C2)C1 (stereo not given)	59.7
CN(Cc1ccccc1)C(=O)CCS(=O)(=O)c1ccc2c(c1)OCCO2	41.4
Cn1cc(CN2CCc3onc(C(=O)N4CCCC4)c3C2)cn1	33.5
CCCNC(=O)c1nn(CC)cc1NC(=O)C(C)n1ncc(Cl)c1C (stereo not given)	8.49
CSc1nccc(N2CCC(NCc3nc(C)cc(C)n3)CC2)n1	8.7
CCc1cnc(CCNS(C)(=O)=O)s1	48.3
Cc1ccc(O)c(C(=O)N2CCOCC2c2c(C)n[nH]c2C)c1 (stereo not given)	1.563
CC(=O)N[C@@H]1CN(C2CCN(c3ccccc3F)CC2)C[C@H]1C(C)C	14.8
O=C(NC1CC1)c1ccnc(N2CCOC(c3ccc(Cl)cc3)C2)c1 (stereo not given)	67.7
CC(Cn1cccn1)NCc1csc2c1CCCC2 (stereo not given)	46.6
Cc1noc(C)c1CN1CCc2ncnc(-c3ccc(F)cc3)c2CC1	67.5
Cc1cnccc1CN1CC[C@@](C)(O)[C@H](Oc2cccc(F)c2)C1	56
Cc1nc(CN(C)CC2CCCN2c2cccnn2)nc2ccccc12 (stereo not given)	60.9

Compound	INHIBITION [%]
O=C1c2cc(Br)cc(Br)c2OCC1(CN1CCCC1)CN1CCCC1	59
Cc1ncnc(NCCCN2CCCCC2CO)c1C (stereo not given)	-17.8
CS(=O)(=O)c1ccc(NC(=O)NC2(c3ccccc3)CCC2)cc1	36.7
CCCC(=O)N(C)c1cccc2ncccc12	77.8
CN(C)[C@@H]1COC[C@@H]2CN(Cc3ccc4c(c3)OCO4)C[C@@H]21	-13.7
COc1nc(C)c(C(=O)NCc2cc(N3CCOCC3)ncn2)s1	34
c1cc2c(cc1CN1CCCC3(CCOC3)C1)OCO2 (stereo not given)	25.4
O=C(c1ccoc1)N1CCCC1C1CCN(Cc2ccccc2)CC1 (stereo not given)	51.1
CCNC(=O)c1ccc(NC2CCOC3(CCCC3)C2)nn1 (stereo not given)	24.6
Cc1cn[nH]c1C1COCCN1Cc1ccsc1 (stereo not given)	25.15
CNC(=O)CCc1cc(C2CCCN2C(=O)CO)nc(C)n1 (stereo not given)	29.4
O=C(NCC1(O)COCCN(Cc2cccc(O)c2)C1)c1cnccn1 (stereo not given)	-25.3
CNc1ncc(CN(C)Cc2cc(O)c3cc(F)ccc3n2)cn1	40.9
COc1cccc(-c2nc(C)c(C(=O)N[C@@H](CC(C)C)C(=O)O)s2)c1	-95.4
O=C(Cc1ccsc1)N1Cc2nc(CN3CCCCC3)oc2C1	31.5
Cn1c2ccccc2c2ncn(CCN3CCOCC3)c(=O)c21	63.6
Brc1ccccc1-c1nnc(CNCCn2cccn2)o1	29.7
CCN(CCOC)C(=O)c1cc(COc2ccc3c(c2)CCCC3)on1	25.1
CS(=O)(=O)N[C@@H]1CCN(Cc2ccncc2)[C@H]1Cc1cccnc1	4.27
Cc1ccccc1CCC(=O)N1CCCC(c2cc(C(N)=O)[nH]n2)C1 (stereo not given)	11.9
CCS(=O)(=O)CCNC(=O)[C@@]12CNC[C@@H]1CN(C1CCCC1)C2	30.8
NC(=O)CN1CCC(c2cc(C(F)(F)F)n3ccnc3n2)CC1	30.8
CCCn1cc(NC(=O)c2cccnc2O)ccc1=O	58.5
Clc1ccc(OCCN2CCN(CCn3cncn3)CC2)cc1	47.4
CN1CCN(Cc2cscn2)CC(C(=O)N(C)C)C1 (stereo not given)	43.8
COc1ccc(CC(=O)N2CCCC(n3cc(C)cn3)C2)c(OC)c1 (stereo not given)	7.08
O=C(c1cccc2c1OCO2)N1CCC(N2CCCC2)CC1	-17.4

Compound	INHIBITION [%]
CCCNC(=O)CN1CCN(c2nc(CC)ns2)CC1	-23.2
COc1ccc(OC)c(C2CCN(C(=O)C3CCC(O)CC3)C2)c1 (stereo not given)	25.5
CS(=O)(=O)NC1CCN(Cc2ccc(OCc3ccccn3)cc2)CC1	-1.83
Cc1cncc(C2CCCN2CC(N)=O)n1 (stereo not given)	35
Cc1cc(C)cc(CNC(C)c2c(C)nn(C)c2C)c1 (stereo not given)	58
O=C1NCCN2CCN(C(=O)NCCc3ccccc3)CC12 (stereo not given)	61.1
CC(Cn1cccn1)NC(=O)NCCc1cnn(C)c1 (stereo not given)	49.6
Cc1cccc(C(=O)N2CCCC[C@]3(C)NC(=O)CCC[C@H]23)n1	31.6
CNC(=O)c1cn[nH]c1C1CCN(Cc2sccc2C)C1 (stereo not given)	-14.1
Cc1cnn(CCNCC(=O)NCCOc2ccccc2)c1	57.2
CCN(CC1CN(Cc2nccn2CC)CCO1)c1cccnn1 (stereo not given)	41.4
O=C(Nc1cc(C(F)(F)F)c[nH]c1=O)C1CCCNC1 (stereo not given)	42.6
O=C(c1ccc2[nH]ccc2c1)N1CC[C@@H]2CN(CC3CC3)CCO[C@@H]2C1	60.2
COCCO[C@H]1CCN(C(=O)c2cccnc2)[C@H]1Cc1cnn(C)c1	1.9
COCC1CN(C(=O)Cc2ccsc2)Cc2c1cnn2C (stereo not given)	46.2
CCCc1ccc2oc(C(=O)N3CCN(CCC(N)=O)CC3)c(C)c2c1	18.5
O=C(NCCc1nc(C2CC2)no1)[C@H]1CNC[C@H](C(=O)N2CCCC2)C1	-31.3
CS(=O)(=O)N1CCOCC2(CCN(Cc3ccoc3)CC2)C1	35.5
Fc1ccc(CN2CCC(F)(F)C3(CCN(c4cnccn4)C3)C2)cc1 (stereo not given)	1.61
CN1CC(c2cc(O)nc(NCc3ccccc3Cl)n2)CC1=O (stereo not given)	30.4
CC(C)(C)CC(=O)NCC(=O)Nc1ccn(Cc2ccccc2)n1	21.6
CCN1CCN(C(=O)Cc2ccc(S(=O)(=O)C(F)F)cc2)CC1	55.9
Nc1ncnc2nc(C3CCCCN3)ccc12 (stereo not given)	26.45
CC(NC(=O)C1CCN(S(N)(=O)=O)CC1)c1cccc(OC(F)F)c1 (stereo not given)	17

Reference: ChEMBL document CHEMBL4513216, “Probing the Open Global Health Chemical Diversity Library for Multistage-Active Starting Points for Next-Generation Antimalarials” (ACS Infect Dis, 2020)
